The list is not random: actives were taken first. Their share in the collection is about 5.7%.
PI4K2A inh = qHTS for small molecular inhibitors of PI4K2A; 0.13% of 420,000 active; Phosphatidylinositol 4-kinase type 2-alpha (Homo sapiens), Q9BTU6; activity change, negative = inhibition, % at 76.9 µM; purified PI4K2A, ADP-Glo luminescence, 1 h; stronger effect = lower value; in the data active = activity change below about -50%; inconclusive = mostly about -30% to -49%;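 also: -100% = wells without enzyme as full effect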
Target sequence (Q9BTU6 whole entry, looked up): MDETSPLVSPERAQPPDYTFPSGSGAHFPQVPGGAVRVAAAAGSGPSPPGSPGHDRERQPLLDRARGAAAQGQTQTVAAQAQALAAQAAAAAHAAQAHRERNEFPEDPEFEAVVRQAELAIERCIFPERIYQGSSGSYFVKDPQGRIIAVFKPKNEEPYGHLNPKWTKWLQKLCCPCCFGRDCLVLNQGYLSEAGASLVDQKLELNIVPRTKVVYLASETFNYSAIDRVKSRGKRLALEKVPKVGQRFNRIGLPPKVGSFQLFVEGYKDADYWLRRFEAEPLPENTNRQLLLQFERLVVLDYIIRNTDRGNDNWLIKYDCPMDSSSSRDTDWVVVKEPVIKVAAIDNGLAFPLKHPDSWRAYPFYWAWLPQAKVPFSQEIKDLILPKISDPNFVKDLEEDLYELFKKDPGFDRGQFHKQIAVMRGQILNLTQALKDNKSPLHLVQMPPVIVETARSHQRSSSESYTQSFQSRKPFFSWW
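PI4K2A activity was measured by ADP-Glo luminescence: enzyme (4 ug/mL stock) and phosphatidylinositol (1.2 mM stock) in Tris pH 7.5/MgCl2/EGTA/Triton X-100 buffer were reacted with ATP (300 microM stock) for one hour at ambient temperature.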
Giardia killer = Small Molecules that selectively kill Giardia lamblia: qHTS; 0.15% of 340,000 active; AID 540267, 2011; activity change, % at 7.66 µM, hits read low; Giardia lamblia trophozoite viability; in the data active = activity change below about -80%; inconclusive = between about -30% and that limit;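 also: parasites exposed to compound for two days anaerobically before the ATP read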
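Each well holds 100 Giardia trophozoites and compound. After two days (48 hrs) at 37 deg C in anaerobic conditions, ATP is quantified by luminescence.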
KB-3-1 cytotox = qHTS assay for MDR1-selective chemotherapeutics: Primary screen using the parental adenocarcinoma cell KB-3-1. KB-3-1 viability, CellTiter-Glo ATP luminescence, 72 h. 1.4% of 400,000 active. AID 1347075, 2019. Potency, µM (series often up to 46.1 µM), usual class: cytotoxic; also: potency is read from the fitted curve at half-maximal effect; nearly all actives have a fitted effect of over 60% in size
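Parental KB-3-1 adenocarcinoma cells in phenol-red-free DMEM with 10% FBS were pin-treated with compounds at several concentrations, incubated 72 h at 37 °C, and viability read by CellTiter-Glo luminescence; concentration-effect curves were fitted after normalization.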
KB-V1 MDR tox = qHTS assay for MDR1-selective chemotherapeutics: Primary screen using the drug-selected MDR subline cells KB-V1; Potency, µM (top dose mostly 46.1 µM), actives largely listed as cytotoxic; AID 1347076, 2019; KB-V1 MDR cells viability, CellTiter-Glo, 72 h; 3.4% of 400,000 active; also: potency is read from the fitted curve at half-maximal effect; nearly all actives have a fitted effect of over 60% in size
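Drug-selected KB-V1 cells, grown in DMEM lacking phenol red with 10% FBS, receive compound titrations; after three days at 37 degrees C, surviving cell ATP is quantified by CellTiter-Glo luminescence and responses normalized and curve-fitted.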
Nrf2 block = Nrf2 qHTS screen for inhibitors | A549 ARE-Fluc reporter, luciferase luminescence, 18-24 h | Potency, µM (doses to about 46 µM), without a hit: top-dose activity change, negative = inhibition, hits mostly inhibitors | 2.1% of 360,000 active; also: potency is read from the fitted curve at half-maximal effect; nearly all actives have a fitted effect of over 60% in size
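A549 ARE_Fluc cells, 5000/well, 5% FBS OPTI-MEM; compounds in dose-response, 18-24 h at 37 °C/5% CO2; CellTiter-Fluor viability read (Ex 405/Em 525), then BugLite luciferase luminescence = Nrf2 activity.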
A549 tox = Nrf2 qHTS screen for inhibitors: counterscreen for cytotoxicity. A549 ARE-Fluc cells, CellTiter-Fluor viability, 18-24 h. Potency, µM (highest dose often 46 µM), for inactives: top-dose activity change, negative = cytotoxicity, actives largely listed as inhibitors. 0.16% of 390,000 active. AID 504648, 2011; also: potency is read from the fitted curve at half-maximal effect
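Cytotoxicity counterscreen: CellTiter-Fluor fluorescence was measured in A549 ARE_Fluc cells after 18-24 h of compound exposure in a concentration series. The subsequent BugLite luminescent read reports ARE-luciferase activity.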
The depositor's hits bear a star; i = inactive; ? = inconclusive; · = no result shown. Unless noted, calls follow the shape of the dose curve; as a rule, active = well fitted curve in the direction sought with a large enough effect; inconclusive = small, poorly fitted or top-dose-only effect, or another doubt; inactive = no such curve, though single readings can be large; an effect the other way counts as inactive or inconclusive. Unless noted, % is scaled to controls: 0 for no effect and ±100 for the full control effect.

SMILES	PI4K2A inh	Giardia killer	KB-3-1 cytotox	KB-V1 MDR tox	Nrf2 block	A549 tox
CNc1ccccc1C(C)(C)c1cc(-c2cccc(Br)c2)no1	4	-6	23µM*	i	?	-22%
CCOC(=O)c1c(NC(=O)c2ccc(Cl)cc2)csc1C	-6	0	i	9.2µM*	15%	3%
CCN=C1S/C(=C\c2ccc(O)c(OCC)c2)C(=O)N1CC	-5	-8	i	18µM*	13%	3%
CCCOc1ccc(-c2nc(C#N)c(NCCCn3ccnc3)o2)cc1	2	-3	?	i	5%	7%
CCOC(=O)N/N=C/c1c(C)nn(-c2cccc(C(F)(F)F)c2)c1Cl	5	-21	2.1µM*	2.6µM*	?	-10%
CCN(CC(=O)NCc1cccs1)C(=O)CCCOc1ccc(C(C)(C)C)cc1	7	14	?	21µM*	?	-7%
CC(=O)c1ccc(NCCCN2CCC(C(O)(c3ccccc3)c3ccccc3)CC2)cc1	-8	·	·	·	·	·
Cc1ccc(OCC(=O)Nc2ccc(N3CCN(C(=O)c4ccco4)CC3)cc2)cc1	0	-1	i	?	21µM*	1%
CC(C)c1ccc(NC(=S)N(C)CCc2ccccn2)cc1	-4	-11	i	23µM*	?	2%
O=C(Cc1ccccc1)Nc1ccc2oc(-c3cccnc3)nc2c1	3	-9	i	i	-3%	-14%
O=C(Oc1c(Cl)cc(Cl)c2cccnc12)c1ccco1	-17	0	?	2.1µM*	23µM*	?
O=S(=O)(Nc1ccccc1Br)c1cccc2cccnc12	3	·	i	i	·	·
CC(C)(C)OC(=O)N1CCC(N[C@@H](Cc2ccccc2)C(=O)NCC(c2ccccc2)c2ccccc2)(C(=O)NC2CCCCC2)CC1	-3	·	·	·	·	·
Cc1ccc(C=Nn2c(-c3n[nH]c4c3CCC4)n[nH]c2=S)o1	-1	·	·	·	·	·
CN(C)c1nc2c(N)ncnc2n1C1OC(CO)C(O)C1O (centres undefined)	-13	-8	i	i	14%	-2%
Cc1cccc(NC(=O)c2ccc(S(=O)(=O)N3CCC(C)CC3)cc2)n1	-6	21	?	?	15µM*	-3%
Cc1noc(C)c1CSCC(=O)Nc1cc(S(=O)(=O)N2CCCCC2)ccc1OC(C)C	2	68	i	i	?	-10%
Cc1cccc(N2C(=O)CC(Sc3nc(C)c4c(n3)CCCC4)C2=O)c1 (centres undefined)	0	40	i	16µM*	·	12%
Cn1c(=O)c2c(nc(SCCN3CCOCC3)n2Cc2ccccc2Cl)n(C)c1=O	-1	18	i	i	?	0%
CCn1c(COc2ccc(C)cc2)nnc1SCC(=O)Nc1ccccc1-c1ccccc1	-4	·	·	·	·	·
COc1ccc2nc(SC(C(=O)c3ccccc3)c3ccccc3)nc(C)c2c1 (centres undefined)	4	0	i	i	-18%	17%
O=C(N/N=C/c1ccc([N+](=O)[O-])s1)c1ccccc1	-3	-90*	?	i	23µM*	?

Screening data (PubChem)
